Reference: PubChem BioAssay AID1159580 (chemical genetic matrix, 2015)
About 2,000 (36%) of roughly 5,500 compounds were called active. About 18% were inconclusive and are not listed. No stated cut-off is given here; in the data, active means normalized growth mostly below about 0.91 (no sharp cut-off); inconclusive means no clear call, values can overlap the other calls; inactive means mostly above about 0.92. The list shows a part of the results.

Experiment: chemical genetic growth profiling, strain panel (AID 1159580);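 further: tested at 20 µM; growth read once vehicle control cultures reached saturation at 30 °C; 1 = growth at the plate median or of vehicle wells; lower values mean less growth of the strain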
Conditions: growth OD

Measured: normalized growth

COc1ccc2c(c1)c(CC(=O)OCC(=O)O)c(C)n2C(=O)c1ccc(Cl)cc1
inactive: S. cerevisiae deletion strains, locus YJR075W, strain HOC1, active compounds read low 1.03 | S. cerevisiae deletion strains, locus YKL009W, strain mrt4, active compounds read low 0.951 | S. cerevisiae deletion strains, locus YKL068W, active compounds read low 1.01 | S. cerevisiae deletion strains, locus YKL085W, strain MDH1 (second series), active compounds read low 0.984 | S. cerevisiae deletion strains, locus YKL085W, strain MDH1, active compounds read low 0.984 | S. cerevisiae deletion strains, locus YKL160W, strain elf1, active compounds read low 0.99 | S. cerevisiae deletion strains, locus YKL190W, strain CNB1, active compounds read low 1.01 | S. cerevisiae deletion strains, locus YKR001C, strain vps1, active compounds read low 1.02 | S. cerevisiae deletion strains, locus YKR026C, strain gcn3, active compounds read low 0.991 | S. cerevisiae deletion strains, locus YKR091W, strain srl3, active compounds read low 1 | S. cerevisiae deletion strains, locus YLL001W, strain dnm1, active compounds read low 0.958 | S. cerevisiae deletion strains, locus YLL026W, active compounds read low 0.997 | S. cerevisiae deletion strains, locus YLL041C, strain sdh2, active compounds read low 0.995 | S. cerevisiae deletion strains, locus YLR027C, strain aat2, active compounds read low 0.971 | S. cerevisiae deletion strains, locus YLR039C, strain RIC1, active compounds read low 1.03 | S. cerevisiae deletion strains, locus YLR058C, strain SHM2, active compounds read low 1.02 | S. cerevisiae deletion strains, locus YLR102C, strain apc9, active compounds read low 1.01 | S. cerevisiae deletion strains, locus YLR113W, strain HOG1, active compounds read low 0.991 | S. cerevisiae deletion strains, locus YLR221C, strain rsa3, active compounds read low 0.998 | S. cerevisiae deletion strains, locus YLR258W, strain gsy2, active compounds read low 1 | S. cerevisiae deletion strains, locus YLR262C, strain YPT6 (second series), active compounds read low 0.99 | S. cerevisiae deletion strains, locus YLR262C, strain YPT6, active compounds read low 1.03 | S. cerevisiae deletion strains, locus YLR268W, strain sec22, active compounds read low 1.06 | S. cerevisiae deletion strains, locus YLR320W, strain mms22, active compounds read low 1.01 | S. cerevisiae deletion strains, locus YLR330W, strain CHS5, active compounds read low 1.01 | S. cerevisiae deletion strains, locus YLR342W, strain FKS1 (second series), active compounds read low 1.02 | S. cerevisiae deletion strains, locus YLR342W, strain FKS1, active compounds read low 0.971 | S. cerevisiae deletion strains, locus YLR357W, strain rsc2, active compounds read low 0.946 | S. cerevisiae deletion strains, locus YLR370C, strain arc18, active compounds read low 0.983 | S. cerevisiae deletion strains, locus YLR371W, strain rom2, active compounds read low 1.02 | S. cerevisiae deletion strains, locus YLR384C, strain iki3, active compounds read low 0.982 | S. cerevisiae deletion strains, locus YLR418C, strain cdc73, active compounds read low 1.03 | S. cerevisiae deletion strains, locus YML016C, strain PPZ1, active compounds read low 1 | S. cerevisiae deletion strains, locus YML032C, strain rad52, active compounds read low 1.02 | S. cerevisiae deletion strains, locus YML120C, strain ndi1, active compounds read low 0.982 | S. cerevisiae deletion strains, locus YML124C, strain tub3, active compounds read low 1.02 | S. cerevisiae deletion strains, locus YMR058W, strain fet3, active compounds read low 0.995 | S. cerevisiae deletion strains, locus YMR078C, strain ctf18, active compounds read low 1.01 | S. cerevisiae deletion strains, locus YMR125W, strain sto1, active compounds read low 1 | S. cerevisiae deletion strains, locus YMR129W, active compounds read low 1.01 | S. cerevisiae deletion strains, locus YMR205C, strain PFK2, active compounds read low 0.976 | S. cerevisiae deletion strains, locus YMR223W, strain ubp8, active compounds read low 1.02 | S. cerevisiae deletion strains, locus YMR231W, strain pep5, active compounds read low 0.991 | S. cerevisiae deletion strains, locus YMR263W, strain SAP30, active compounds read low 1.02 | S. cerevisiae deletion strains, locus YMR307W, strain GAS1, active compounds read low 1.04 | S. cerevisiae deletion strains, locus YNL067W, strain RPL9B, active compounds read low 1.03 | S. cerevisiae deletion strains, locus YNL071W, strain lat1, active compounds read low 1.01 | S. cerevisiae deletion strains, locus YNL128W, strain TEP1, active compounds read low 1.02 | S. cerevisiae deletion strains, locus YNL153C, strain GIM3, active compounds read low 1.02 | S. cerevisiae deletion strains, locus YNL183C, strain NPR1, active compounds read low 0.868 | S. cerevisiae deletion strains, locus YNL209W, strain ssb2, active compounds read low 1.01 | S. cerevisiae deletion strains, locus YNL233W, strain BNI4, active compounds read low 1.02 | S. cerevisiae deletion strains, locus YNL248C, strain rpa49, active compounds read low 1.03 | S. cerevisiae deletion strains, locus YNL250W, strain rad50, active compounds read low 1.02 | S. cerevisiae deletion strains, locus YNL271C, strain bni1, active compounds read low 1.02 | S. cerevisiae deletion strains, locus YNL298W, strain CLA4, active compounds read low 0.998 | S. cerevisiae deletion strains, locus YNL307C, strain MCK1, active compounds read low 1.02 | S. cerevisiae deletion strains, locus YNL322C, strain KRE1 (second series), active compounds read low 1.01 | S. cerevisiae deletion strains, locus YNL322C, strain KRE1, active compounds read low 1.01 | S. cerevisiae deletion strains, locus YNR049C, strain mso1, active compounds read low 0.995 | S. cerevisiae deletion strains, locus YNR052C, strain pop2, active compounds read low 1 | S. cerevisiae deletion strains, locus YOL006C, strain TOP1, active compounds read low 1.11 | S. cerevisiae deletion strains, locus YOL012C, strain htz1 0.843 | S. cerevisiae deletion strains, locus YOL147C, strain pex11, active compounds read low 1.02 | S. cerevisiae deletion strains, locus YOR001W, strain rrp6, active compounds read low 0.969 | S. cerevisiae deletion strains, locus YOR061W, strain CKA2, active compounds read low 1.01 | S. cerevisiae deletion strains, locus YOR069W, strain VPS5, active compounds read low 1.01 | S. cerevisiae deletion strains, locus YOR070C, strain gyp1, active compounds read low 1.01 | S. cerevisiae deletion strains, locus YOR080W, strain dia2, active compounds read low 0.976 | S. cerevisiae deletion strains, locus YOR083W, strain WHI5, active compounds read low 0.951 | S. cerevisiae deletion strains, locus YOR106W, strain vam3, active compounds read low 0.975 | S. cerevisiae deletion strains, locus YOR136W, strain idh2, active compounds read low 1.02 | S. cerevisiae deletion strains, locus YOR144C, strain elg1, active compounds read low 1.02 | S. cerevisiae deletion strains, locus YOR184W, strain ser1, active compounds read low 1.02 | S. cerevisiae deletion strains, locus YOR231W, strain MKK1, active compounds read low 0.97 | S. cerevisiae deletion strains, locus YOR265W, strain rbl2, active compounds read low 1 | S. cerevisiae deletion strains, locus YOR270C, strain vph1, active compounds read low 1 | S. cerevisiae deletion strains, locus YOR290C, strain snf2, active compounds read low 1.02 | S. cerevisiae deletion strains, locus YOR316C, strain cot1, active compounds read low 1.02 | S. cerevisiae deletion strains, locus YPL051W, strain arl3, active compounds read low 0.998 | S. cerevisiae deletion strains, locus YPL055C, strain LGE1, active compounds read low 1.02 | S. cerevisiae deletion strains, locus YPL078C, strain atp4, active compounds read low 0.986 | S. cerevisiae deletion strains, locus YPL106C, strain sse1, active compounds read low 1.02 | S. cerevisiae deletion strains, locus YPL240C, strain hsp82, active compounds read low 0.982 | S. cerevisiae deletion strains, locus YPL241C, strain CIN2, active compounds read low 1 | S. cerevisiae deletion strains, locus YPL256C, strain CLN2, active compounds read low 0.963 | S. cerevisiae deletion strains, locus YPR119W, strain clb2, active compounds read low 1.01 | S. cerevisiae deletion strains, locus YPR141C, strain kar3, active compounds read low 1.02 | S. cerevisiae deletion strains, locus YPR163C, strain tif3, active compounds read low 1.02 | S. cerevisiae deletion strains, locus YPR167C, strain met16, active compounds read low 1.01 | S. cerevisiae deletion strains, strain wtn01, active compounds read low 1.02 | S. cerevisiae strains, strain wild type, active compounds read low 1.01
